Experimental data as given in PubChem BioAssay AID1159580 (chemical genetic matrix, 2015).
Out of some 5,500 compounds screened, about 2,000 (36%) were called active. About 18% were inconclusive and are not listed. No stated cut-off is given here; in the data, active means normalized growth mostly below about 0.91 (no sharp cut-off); inconclusive means no clear call, values can overlap the other calls; inactive means mostly above about 0.92. Some of the results follow.

Experiment: chemical genetic growth profiling, strain panel (AID 1159580);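 further: tested at 20 µM; growth read once vehicle control cultures reached saturation at 30 °C; 1 = growth at the plate median or of vehicle wells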
Details: S. cerevisiae deletion strains, growth OD

Measured: normalized growth

CCOc1ccc(NC(=O)CC(C)O)cc1 (stereo not drawn)
inactive: locus YHR030C, strain SLT2, stronger effect = lower value 1.02 | locus YHR079C, strain IRE1, stronger effect = lower value 1.02 | locus YJL095W, strain BCK1, stronger effect = lower value 1.02 | locus YJR066W, strain TOR1, stronger effect = lower value 0.94 | locus YLR113W, strain HOG1, stronger effect = lower value 1.06 | locus YNL183C, strain NPR1, stronger effect = lower value 0.939 | locus YOR231W, strain MKK1, stronger effect = lower value 1.01 | locus YPL256C, strain CLN2, stronger effect = lower value 1.01
